System: Plasmodium falciparum
Assay: GSK_TCMDC: Inhibition of Plasmodium falciparum Dd2 in whole red blood cells, using parasite LDH activity as an index of growth. Test compounds present at 2uM
Assay type: functional

SMILES | Inhibition [%]
O=S(=O)(Nc1ccc(CCN2CCC(N3CCCCC3)CC2)cc1)c1ccc(Cl)cc1 | 18
CNc1ccc(CNCc2cccc(-c3ccc(-c4nc5cc(C(F)(F)F)ccc5[nH]4)cc3)c2)cc1.O=C(O)C(F)(F)F | 100
O=C(Nc1cccc(-c2ccc(-c3nc4cc(F)ccc4[nH]3)s2)c1)c1ccncc1 | 29
Cc1cc2nc(-c3ccc(/C=C/C(=O)NCCCc4ccccc4)cc3)[nH]c2cc1C | 13
CCOc1c(CNCCCNc2nc3ccccc3[nH]2)cc(Br)cc1OC.Cl | 0
O=C(Nc1cccc(-c2cc(-c3c(Cl)cccc3Cl)no2)c1)c1cncc(-c2cccs2)c1 | 39
Cc1cc(N)c2cc(NC(=O)CCC(=O)Nc3ccc4nc(C)cc(N)c4c3)ccc2n1 | 77
CCOc1ccc(-c2nc(NC(=O)COc3ccc(OC)cc3)sc2C)cc1 | 87
COc1cccc(-c2ccc3c(-c4cccc(NC(C)=O)c4)cnc(N)c3c2)c1.O=CO | 83
CC(C)NCc1ccc(-c2ccc(-c3nc4cc(F)ccc4[nH]3)cc2)cc1.O=C(O)C(F)(F)F | 100
COc1ccc(S(=O)(=O)NCCC2CCN(CCCCCNC(=O)C=Cc3ccc(Cl)c(Cl)c3)CC2)cc1 | 0
O=C(NCCCN1CCOCC1)c1cccc(Nc2nccc(Nc3ccc(Oc4ccccc4)cc3)n2)c1 | 22
CCCNC(=O)Nc1cc2cc(-c3ccc(CN4CCCC4)cc3)ccc2n2c(C)nnc12 | 11
CCNc1cc(C)nc(Nc2ccc(NS(=O)(=O)c3ccccc3)cc2)n1 | 54

From ChEMBL document CHEMBL1157539, “Thousands of chemical starting points for antimalarial lead identification” (Nature, 2010)
